Test results: PubChem BioAssay AID488890 (Southern Research Specialized Biocontainment Screening …, 2010)
Out of some 320,000 compounds screened, about 1,300 (0.41%) were called active. Not shown: some 3% with an inconclusive outcome. The rule behind the calls is not given here. Only a sample is shown. Entries with a potency or affinity are not part of this list.

Assay: growth inhibition of non-replicating M. tuberculosis (AID 488890);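 note: plate controls were DMSO cells for no effect and high antibiotic wells for full effect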
Conditions: Mycobacterium tuberculosis non-replicating, at 25 µM, stronger effect = higher value

Structure (SMILES)	inhibition
CCC(C)[C@H](NC(=O)c1cc2cc(Cl)ccc2n1C)C(=O)N1CCC(C(=O)O)CC1 (some centres undefined)	0.12%
COc1cccc(CNC(=O)CN2CCC(c3nc4ccc(C)cc4[nH]3)CC2)c1	6.15%
FC(F)(F)c1cccc(CON=C2CCN(c3ncc(C(F)(F)F)cc3Cl)CC2)c1	-8.15%
O=C(Nc1cc(Cl)ccc1Cl)c1ccco1	-1.55%
O=C(Nc1cc(Cl)ccc1Cl)c1ccc(OC(=O)c2ccco2)cc1	49.5%
CN(Cc1ccc2c(c1)OCCO2)C(=O)CSc1ncnc2sccc12	25.8%
CCCc1cc(=O)[nH]c(SCC(=O)c2cc(C)n(CC(F)(F)F)c2C)n1	6.27%
COc1cccc(-n2ccnc2SCC(=O)Nc2ccccc2)c1	2.78%
Cn1cccc1/C=N\NC(=O)C1COc2ccc(C(C)(C)C)cc2O1 (centres undefined)	78.1%
O=C(N/N=C\c1ccc(O)c([N+](=O)[O-])c1)C1COc2ccccc2O1 (centres undefined)	57%
O=C(N/N=C/c1c[nH]c2ccccc12)C1COc2ccccc2O1 (centres undefined)	26.6%
C/C(=N\NC(=O)C1COc2ccccc2O1)c1ccc(Cl)s1 (centres undefined)	76%
O=C(N/N=C/c1cccc([N+](=O)[O-])c1)C1COc2ccccc2O1 (centres undefined)	29.6%
CC(C)(C)c1ccc2c(c1)OC(C(=O)N/N=C/c1ccc([N+](=O)[O-])o1)CO2 (centres undefined)	77.1%
CC(C)(C)c1ccc2c(c1)OC(C(=O)N/N=C\c1ccncc1)CO2 (centres undefined)	10.4%
O=C(N/N=C\c1ccc(-c2ccc([N+](=O)[O-])cc2)o1)C1COc2ccccc2O1 (centres undefined)	42.2%
CC(C)CNS(=O)(=O)c1ccccc1C(=O)N1CCCCC1	8.8%
C/C(=C\c1ccccc1)C(=O)N1CCN(c2cccc(C(F)(F)F)c2)CC1	22.2%
COc1ccc(N2CC(C)Cn3c2nc2c3c(=O)n(Cc3ccc(C)cc3)c(=O)n2C)c(OC)c1 (centres undefined)	17.9%
CCc1ccc(C(=O)NNC(=O)c2ccc3c(=O)n4c(nc3c2)CCC4)cc1	-9.87%
Cc1cc(OC(C)C(=O)Nc2ccccc2C(=O)N2CCCC2)ccc1Cl (centres undefined)	4.49%
O=C(/C=C/c1ccccc1)NCCc1ccccc1	1.5%
COc1ccc(N2CC(C(=O)OCC(=O)Nc3cccc(C)c3C)CC2=O)cc1 (centres undefined)	-1.13%
Cn1c(N)c(C(=O)CNC2CCCCC2)c(=O)n(C)c1=O	-15.1%
CCOC(=O)CNC(=O)CSc1nnc(C)c(=O)[nH]1	-4.04%

Structure (SMILES)	inhibition
Cc1cc(C)c(S(=O)(=O)c2ccccc2C)c(OCCN(C)C)n1	6.46%
O=C(N/N=C/c1ccco1)C1COc2ccccc2O1 (centres undefined)	4.17%
CN(C)c1ccc(/C=N/NC(=O)C2COc3ccccc3O2)o1 (centres undefined)	1.59%
CCCN1CCN(c2ccc([N+](=O)[O-])cc2C#N)CC1	2.83%
CC1CC(=O)C(C2c3ccccc3CCN2C(=O)CCl)C(=O)C1 (centres undefined)	14.6%
CN1CCCC(OC(=O)c2ccccc2Br)C1 (centres undefined)	-1.81%
CCN1C(=O)CC(N2CCC(C(=O)N3CCCCCC3)CC2)C1=O (centres undefined)	77%
O=C1CC(N2CCN(c3ccccc3O)CC2)C(=O)N1Cc1ccccc1 (centres undefined)	72%
O=C(CC1C(=O)NCCN1Cc1cccc(Oc2ccccc2)c1)NCCc1ccncc1 (centres undefined)	12.8%
Cc1cccc(NC(=O)c2c(O)c3ccccc3n(C)c2=O)c1	13.4%
COc1ccc(C(=O)OCC(=O)NC(=O)NC(C)C)cc1OC	-0.28%
CC(NC(=O)C1CCCO1)c1ccccc1 (centres undefined)	17.7%
Cc1ccc(C(C)NC(=O)C2CCCO2)cc1C (centres undefined)	16.5%
COc1cc2ccccc2cc1C(=O)N1CCCCC1	12%
COC(=O)C1=C(C)N(Cc2ccccc2)C(=NCc2cc(OC)c(OC)c(OC)c2)N[C@H]1c1cccc(F)c1	65.1%
COC(=O)C1=C(C)N(Cc2ccccc2)C(=NCc2ccc(OC)cc2)N[C@H]1c1cccc(F)c1	79.1%
C=CCn1c(O)c(/C=N/NC(=O)c2ccncc2)c(=O)[nH]c1=O	58%
COc1ccccc1C(=O)CC(=O)c1ccccc1	52.4%
O=c1c2ccccc2nc2ccccn12	-2.46%
O=[N+]([O-])c1cnc2ccccc2c1	-10.7%
Cc1nc2ccccc2c(=O)n1-c1cc([N+](=O)[O-])cc([N+](=O)[O-])c1	19.9%
Nc1c(-c2cccc([N+](=O)[O-])c2)nc2ccccn12	6.84%
CCCOc1ccc(-c2nc(C#N)c(N3CCN(C)CC3)o2)cc1	30.2%
CCOc1ccc(CCNC(=O)COC(=O)CCC(=O)c2cccs2)cc1OCC	11.4%
Cc1ccc(/C(=N\S(=O)(=O)c2ccc(Br)cc2)Nc2ccccc2C)cc1	-11%

Structure (SMILES)	inhibition
COc1ccc(NC(=O)CSCC(=O)NC2(C)CCS(=O)(=O)C2)cc1 (centres undefined)	-8.31%
CCn1ccnc1[C@@H]1C[C@H]2CN(Cc3ccccc3OC)C(=O)[C@]23CCCN13	29.3%
CCN(Cc1ccncc1)C(=S)Nc1ccccc1	-19.8%
CCOC(=O)C(C)Oc1ccsc1C(=O)OC (centres undefined)	53.8%
COc1cc(C=O)c(Cl)cc1OCC(N)=O	-0.64%
O=C(Nc1ccccc1N1CCCC1)c1cccnc1Cl	7.22%
Cc1ccc(NC(=S)N2CCN(S(=O)(=O)c3ccccc3)CC2)cc1	-12.6%
Cc1ccc(OCC(=O)N2CCc3ccccc32)cc1	43%
O=C(COc1ccc(F)cc1)N1CCCc2ccccc21	74.6%
CC(=O)NC(Cc1c[nH]c2ccccc12)C(=O)OCC(=O)Nc1cc(C)on1 (centres undefined)	-1.64%
O=C(O)c1ccc(Sc2nnnn2-c2ccccc2)c([N+](=O)[O-])c1	29.1%
Cn1nnnc1Sc1ccc(C(=O)O)cc1[N+](=O)[O-]	-12.4%
O=C(c1cc2n(n1)C(C(F)(F)F)CC(c1ccco1)N2)N1CCN(c2ccccn2)CC1 (centres undefined)	8.02%
NC(N)=N/N=C/c1ccccc1	13.1%
CCN(Cc1ccccc1)c1ccc(/C=N/N2CCOCC2)cc1	12.8%
O=C1c2ccccc2NC(c2ccco2)N1NS(=O)(=O)c1ccccc1 (centres undefined)	1.96%
O=[N+]([O-])c1ccc(Oc2ccc(-c3nnco3)cc2)c(Cl)c1	-9.83%
O=C(CCc1nc(-c2ccccc2Cl)no1)NCc1ccco1	43.2%
O=[N+]([O-])c1ccc(NCCO)c2ncccc12	9.39%
CCNCCNc1ccc([N+](=O)[O-])c2cccnc12	79.3%
O=C(CCSc1ccccc1)N1CCOCC1	14.3%
O=C(CCSc1nnc(-c2ccco2)o1)N1CCOCC1	75.9%
O=C(CCSc1nnc(-c2ccc(O)cc2)o1)N1CCOCC1	70.5%
O=C(CCSc1ccccc1)N1CCN(c2ccccc2)CC1	10.9%
